In PubChem BioAssay (EPA / NIEHS):
The source made the active and inactive calls. How the source made its calls: active means hit-call score of the fitted dose curve at least 0.9, where 1 is the maximum; inactive means score below 0.9.

read-out: BCL2L11 (gene 10018); assay: LTEA_HepaRG_BCL2L11: Life Technologies and Expression Analysis (LTEA) Assay for Bcl-2 (BCL2L11) gene using HepaRG (AID 2283473); conditions: mRNA level, 48 h; actives raise or lower the signal
Experimental: LTEA_HepaRG is a cell based, multiplexed-readout assay that uses HepaRG, a human liver cell line, with measurements taken at 48 hours after chemical dosing on a 96-well plate.LTEA_HepaRG_BCL2L11 is one of 102 assay component(s) measured in the LTEA HepaRG cell culture assay. It is a marker of Cell proliferation, survival, death.Data from the assay component LTEA_HepaRG_BCL2L11 was analyzed into 1 endpoint. This assay endpoint, LTEA_HepaRG_BCL2L11, was analyzed with bidirectional fitting relative to DMSO as the negative control and baseline of activity. Using a type of inducible reporter, measures of mRNA induction for gain or loss-of-signal activity can be used to understand regulation of transcription factor activity. To generalize the intended target to other relatable targets, this assay endpoint is annotated to the cell cycle intended target family, where the subfamily is Cell proliferation, survival, death.
A total of 1060 chemcials from the ToxCast library were tested in eight-point concentration-response experiments. Cell culture and cytotoxicity assays were conducted at Thermo Fisher Scientific's Custom Services facility (Madison, WI). A single lot of human HepaRG cells (Thermo Fisher Scientific, Frederick, MD) was used for the cell culture experiments. 96-well format collagen type I coated plates of human HepaRG cells were prepared using established methods. Briefly, cryopreserved HepaRG cells were thawed, plated at a density of approximately 100,000 cells/well in HepaRG Thaw, Plate, and General Purpose media (HPRG770, Thermo Fisher Scientific), and incubated for 48 hours. 0.5% DMSO was selected as vehicle control to balance the requisite need of DMSO in HepaRG cultures to maintain differentiation (for example, baseline metabolism, proportions of hepatocytes vs. cholangiocytes), while enabling further hepatic receptor pathway activation (for example, PXR and CAR) in response to chemical exposure. 48 hours after plating, the culture medium was replaced with HepaRG Serum-Free Incudtion Media. Cells were exposed to each test chemical in duplicate and maintained in CO2 incubators for another 48 hours. Chemical plates were thawed to room temperature and 200x concentrations of treatment groups were prepared. 8-point conentration-reponse curves were made with the highest exposure at 100 uM, followed by half-log dilutions, all in 0.5% DMSO. Each test plate contained variouse controls, induction positive controls (1mM phenobarbital), cytotoxicity positive controls ([…] aflatoxin B1), vehicle controls (0.5% DMSO), and total lysis controls (0.5% DMSO). Cell morphology images were taken using an Essen IncuCyte FLR automated microscope, with six 96-well plates imaged in about 24 minutes. Images were captured and exported and JPEG files. Spent culture media was transfered to black-well plates for the LDH assay, and remaining media was sorted at -80 C for later use. Cells were treated with RLT buffer and frozen until shipped for gene expression analysis. Total RNA was isolated from the cell suspension in 75 uL of Buffer RLT (Qiagen, Germantown, MD 20874) by Quintiles/Expression Analysis (Durham, NC) using a custom isolation procedure. Total RNA from each plate well was transferred to a preamplification plate. Fluidigm's 96.96 Dynamic ArrayTM (Fluidigm, Amsterdam, the Netherlands) technology was used for gene expression analyses by quantitative reverse transcription polymerase chain reaction (qRT-PCR, performed by Quintiles/Expression Analysis, Durham, NC)89. Standard TaqManTM Assays (Applied Biosystems/ThermoFisher Scientific, Foster City, CA) were used to assess the expression of 93 genes selected based on their selectivity and sensitivity to important hepatic receptors known to be modulated by environmental chemicals; importance in human hepatocyte functionality; and hepatotoxicity. […]

SMILES | outcome | AC50
OC(c1ccc(Cl)cc1)(c1ccc(Cl)cc1)C(Cl)(Cl)Cl | inactive | 
CCSC(=O)N1CCCCCC1 | inactive | 
CCCCOCN(C(=O)CCl)c1c(CC)cccc1CC | inactive | 
CC(C)NC(=O)N1CC(=O)N(c2cc(Cl)cc(Cl)c2)C1=O | inactive | 
CC(C)Nc1nc(Cl)nc(NC(C)C)n1 | inactive | 
C=CCOC(=O)C(C)(C)OC(=O)c1cc(-n2c(=O)cc(C(F)(F)F)n(C)c2=O)ccc1Cl | inactive | 
COC(=O)N(C(=O)N1CO[C@@]2(C(=O)OC)Cc3cc(Cl)ccc3C2=N1)c1ccc(OC(F)(F)F)cc1 |  | 12.7 µM (active)
N#Cc1c(Cl)cccc1Cl | inactive | 
CC(C)Oc1cccc(NC(=O)c2ccccc2C(F)(F)F)c1 | inactive | 
CO/N=C(/C1=NOCCO1)c1ccccc1Oc1ncnc(Oc2ccccc2Cl)c1F |  | 27.7 µM (active)
CCOc1nc(C(Cl)(Cl)Cl)ns1 |  | 0.862 µM (active)
COC(=O)c1c(C(F)F)nc(C(F)(F)F)c(C2=NCCS2)c1CC(C)C | inactive | 
CC(C)C1(C)N=C(c2ncccc2C(=O)O)NC1=O (stereo not given) | inactive | 
CC(C)N1C(=O)c2ccccc2NS1(=O)=O | inactive | 
COCC(=O)N(c1c(C)cccc1C)C(C)C(=O)OC (stereo not given) | inactive | 
COP(=S)(OC)SCn1nnc2ccccc2c1=O | inactive | 
COP(=S)(OC)Oc1ccc([N+](=O)[O-])c(C)c1 | inactive | 
CCOc1cc(C(C)(C)C)ccc1C1COC(c2c(F)cccc2F)=N1 (stereo not given) | inactive | 
O=P(O)(O)CCCl | inactive | 
CS(=O)(=O)c1cc(C(F)(F)F)ccc1C(=O)c1cnoc1C1CC1 | inactive | 

SMILES | outcome | AC50
Nc1c(Cl)c(Cl)nc(C(=O)O)c1Cl | inactive | 
CCNC(=O)NC(=O)C(C#N)=NOC | inactive | 
CC(C)N1C(=O)N(c2ccccc2)CSC1=NC(C)(C)C | inactive | 
CCOP(=S)(OCC)Oc1nc(Cl)n(C(C)C)n1 | inactive | 
CCNP(=S)(OC)O/C(C)=C/C(=O)OC(C)C (stereo not given) | inactive | 
COc1ccc(-c2ccccc2)cc1NNC(=O)OC(C)C | inactive | 
CC(C)(C)C(=O)C(Oc1ccc(Cl)cc1)n1cncn1 (stereo not given) | inactive | 
CN=C=S | inactive | 
CCCCC(O)(Cn1cncn1)c1ccc(Cl)cc1Cl (stereo not given) | inactive | 
Cc1ccc(N=CN(C)C=Nc2ccc(C)cc2C)c(C)c1 | inactive | 
O=C1C2CC=CCC2C(=O)N1SC(Cl)(Cl)Cl (stereo not given) | inactive | 
COP(=O)(OC)O/C(C)=C/C(=O)N(C)C | inactive | 
O=C(Nc1ccccc1-c1ccc(Cl)cc1)c1cccnc1Cl | inactive | 
CNC(=O)Oc1cccc2ccccc12 | inactive | 
CNC(=O)N(C)c1nnc(C(C)(C)C)s1 | inactive | 
CC(C)=CC1C(C(=O)OCc2coc(Cc3ccccc3)c2)C1(C)C (stereo not given) | inactive | 
CCN(CC)C(=O)C(C)Oc1cccc2ccccc12 (stereo not given) | inactive | 
CCOc1nc(F)cc2nc(S(=O)(=O)Nc3c(Cl)cccc3Cl)nn12 | inactive | 
CC1(C)C(C(=O)OC(C#N)c2cccc(Oc3ccccc3)c2)C1(C)C (stereo not given) | inactive | 
Clc1nc(Cl)nc(Nc2ccccc2Cl)n1 | inactive | 
